Screen size: about 5,500 compounds; about 2,000 (36%) were called active. About 18% were inconclusive and are not listed. Cut-off read from the data, not from the text of the source: active = normalized growth mostly below about 0.91 (no sharp cut-off); inconclusive = no clear call, values can overlap the other calls; inactive = mostly above about 0.92. The list shows a part of the results.
Test: chemical genetic growth profiling, strain panel (AID 1159580);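 note: tested at 20 µM; growth read once vehicle control cultures reached saturation at 30 °C; 1 = growth at the plate median or of vehicle wells; lower values mean less growth of the strain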
Conditions: growth OD

Measured: normalized growth

CC(C)c1nc2ccccc2[nH]1
inactive: S. cerevisiae deletion strains, locus YAL013W, strain DEP1, hits give low values 1.01 | S. cerevisiae deletion strains, locus YBR229C, strain ROT2, hits give low values 1.03 | S. cerevisiae deletion strains, locus YCL061C, strain MRC1, hits give low values 1.01 | S. cerevisiae deletion strains, locus YDL101C, strain DUN1, hits give low values 1.03 | S. cerevisiae deletion strains, locus YDL134C, strain PPH21, hits give low values 1.02 | S. cerevisiae deletion strains, locus YDR150W, strain NUM1, hits give low values 0.993 | S. cerevisiae deletion strains, locus YEL061C, strain CIN8, hits give low values 1.01 | S. cerevisiae deletion strains, locus YGR078C, strain PAC10, hits give low values 1.01 | S. cerevisiae deletion strains, locus YHR030C, strain SLT2, hits give low values 1.02 | S. cerevisiae deletion strains, locus YHR087W, strain rtc3, hits give low values 1.03 | S. cerevisiae deletion strains, locus YJR043C, strain POL32, hits give low values 1 | S. cerevisiae deletion strains, locus YJR075W, strain HOC1, hits give low values 1.02 | S. cerevisiae deletion strains, locus YLR039C, strain RIC1, hits give low values 1.01 | S. cerevisiae deletion strains, locus YLR058C, strain SHM2 (second series), hits give low values 1.01 | S. cerevisiae deletion strains, locus YLR085C, strain ARP6, hits give low values 1.03 | S. cerevisiae deletion strains, locus YLR262C, strain YPT6, hits give low values 1 | S. cerevisiae deletion strains, locus YML094W, strain GIM5, hits give low values 1.01 | S. cerevisiae deletion strains, locus YMR219W, strain ESC1, hits give low values 1.01 | S. cerevisiae deletion strains, locus YMR263W, strain SAP30, hits give low values 1.02 | S. cerevisiae deletion strains, locus YNL128W, strain TEP1, hits give low values 1.01 | S. cerevisiae deletion strains, locus YNL153C, strain GIM3, hits give low values 1.01 | S. cerevisiae deletion strains, locus YNL298W, strain CLA4 (second series), hits give low values 1 | S. cerevisiae deletion strains, locus YNL322C, strain KRE1, hits give low values 1.02 | S. cerevisiae deletion strains, locus YNR030W, strain Alg12, hits give low values 1.01 | S. cerevisiae deletion strains, locus YOL006C, strain TOP1, hits give low values 1 | S. cerevisiae deletion strains, locus YPL055C, strain LGE1, hits give low values 1.04 | S. cerevisiae deletion strains, locus YPL241C, strain CIN2, hits give low values 1 | S. cerevisiae deletion strains, locus YPR135W, strain CTF4, hits give low values 1.05 | S. cerevisiae strains, strain wild type, hits give low values 1.01
